High-throughput results (PubChem)
Anthrax LF prot: anthrax lethal factor protease inhibition; multiplex microsphere protease cleavage assay, LF; inhibition, % at 10 µM; 360,000 compounds, 0.12% hits; AID 588501; further: plate controls were buffer without enzyme for full effect and enzyme alone for no effect
BoNT A protease: blocks Botulinum neurotoxin A light chain protease. multiplex microsphere protease substrate cleavage, flow cytometry. 360,000 compounds, 0.17% hits. inhibition, % at 10 µM; further: plate controls were buffer without enzyme for full effect and enzyme alone for no effect
BoNT-F LC inh: inhibitors of Botulinum neurotoxin F light chain protease | Multiplex microsphere protease cleavage assay, flow cytometry | inhibition, % at 10 µM | 360,000 compounds, 0.22% hits | AID 588497; in the data active means inhibition above about 35%, passing the limit was not always enough; inconclusive means no clear call, values can overlap the other calls; further: plate controls were buffer without enzyme for full effect and enzyme alone for no effect
Bead autofluor: flagged as autofluorescent in microsphere protease counterscreen | compound autofluorescence counterscreen, microsphere flow cytometry; hits give high values | fluorescence intensity (no concentration beside the values) | 360,000 compounds, 3.1% hits; in the data active means fluorescence intensity above about 16000; inconclusive means no clear call, values can overlap the other calls
CCHFV vOTU inh: CCHFV vOTU protease inhibition. inhibition, % at 11.5 µM. AID 651958. 370,000 compounds, 0.55% hits. Pep-AMC fluorescence; in the data active means inhibition above about 30%; further: 0% = vehicle wells with enzyme and 100% = no enzyme wells
SARS 3CLpro inh: SARS-CoV 3CLpro protease inhibition; recombinant SARS-CoV 3CLpro, quenched FRET peptide cleavage; inhibition, % at 6 µM; 290,000 compounds, 0.14% hits; AID 1706; in the data active means inhibition above about 12%
The depositor's hits bear a star; u = inconclusive; x = no result given. Hits are enriched below; roughly 3.9% of the tested compounds scored in any of these assays. Unless noted, no stated cut-off is given here; in the data, active means inhibition above about 30%; inconclusive means no clear call, values can overlap the other calls; inactive means below that.

SMILES	Anthrax LF prot	BoNT A protease	BoNT-F LC inh	Bead autofluor	CCHFV vOTU inh	SARS 3CLpro inh
CCOC(=O)c1cccc(NC(=O)CN(C)S(=O)(=O)c2ccc(C)c(C)c2)c1	x	x	x	x	11.6	x
C=CCN(CC#CC1=CCCCC1)Cc1ccc(OC)cc1OC	x	x	x	x	15.3	x
CCc1ccc(N2C(=O)/C(=C/c3cccs3)N(CC(=O)OC)C2=S)cc1	-1.2	u	3.3	23041*	-1.6	9.3
CCc1cc(C(=O)OC)c(NC(=O)CC2NCCNC2=O)s1 (stereo unspecified)	-0.3	u	-0.3	21532*	6.0	-3.0
O=c1[nH]cnc2sc3c(c12)CCN(Cc1ccccc1)C3	1.1	3.2	-2.7	3721	-47.1	4.2
COC(=O)C1=C(C)N(Cc2ccccc2C(F)(F)F)C(=NCc2ccccc2C(F)(F)F)NC1c1ccc(F)cc1 (stereo unspecified)	x	x	x	x	5.7	x
COc1cc(/C=C2/SC(=S)N(CC(=O)Nc3cccnc3)C2=O)cc(OC)c1OC	14.8	31.2*	30.1	2639	-5.0	1.1
COCCCNC(=O)c1ccc(-c2nc3ccccc3nc2-c2ccccc2)cc1	-5.3	-1.7	-1.0	6662	-9.2	x
C=CCN1C(=O)[C@H](CC(=O)NCC23CC4CC(CC(C4)C2)C3)[C@@]2(C(=O)OC)CCCCC=C12	x	x	x	x	4.1	x
O=C(Nc1ccc(C(=O)N2CCCCC2)cc1)C1CC1	-1.0	-0.1	-2.3	3629	-11.5	x
COc1cccc(C=NNC(=O)CSc2nc3ccccc3[nH]2)c1O	x	x	x	x	19.3	x
COC(=O)[C@]12C[C@H](CC(=O)N3CCN(C(=O)c4ccco4)CC3)C(=O)N(Cc3ccccc3)C1=C[C@H](COCc1ccccc1)O[C@@H]2C	x	x	x	x	-3.1	x
Cc1cccc(S(=O)(=O)c2c(N)n(/N=C/c3ccco3)c3nc4ccccc4nc23)c1	-1.3	2.6	4.7	22583*	-13.2	5.3
Cc1cc(=O)oc(C)c1C(=O)NCCC(C)C	0.5	2.2	1.2	22899*	-7.6	-0.2
Cc1cccc(NC(=S)NCc2ccccc2Cl)c1C	-13.3	2.4	37.1*	4243	2.3	-0.5
O=C(Nc1nnc(-c2cccnc2)s1)c1cnc2ccccc2c1	x	x	x	x	2.3	x
CCCCN1CC(=O)N2[C@H](C[C@@]3(n4ccc5ccccc54)c4ccccc4N(S(=O)(=O)c4ccccc4)[C@@H]23)C1=O	x	x	x	x	5.0	x
Cc1ccc(-c2nc(C#N)c(NCCN3CCCCC3)o2)cc1	-2.9	u	-10.9	22423*	-35.0	-0.4
Cc1ccc(-c2cc(C)nc3nc(N)nn23)cc1	0.8	0.0	2.6	16426*	-34.7	4.5
O=C(NCc1ccc(Cl)cc1)C1C2C=CC3(CN(Cc4cccnc4)C(=O)C13)O2 (stereo unspecified)	-3.0	-5.9	-9.6	25239*	-4.3	-3.3
CC(C)c1nnc(NC(=O)Cn2nc(-c3ccc4c(c3)OCCO4)ccc2=O)s1	-8.4	-3.5	-8.3	17082*	9.3	-6.0
COc1ccc(C(=O)N2CCC(Oc3cccnc3)CC2)c(OC)c1	x	x	x	x	-4.2	x
CCC(=O)Nc1ccccc1C(=O)OCc1ccc(C(=O)c2ccccc2)cc1	-13.2	8.2	8.8	20219*	-3.5	-3.2
CCN(Cc1ccccc1)C(c1cc2cc(C)cc(C)c2[nH]c1=O)c1nnnn1CCOC (stereo unspecified)	1.2	0.8	31.5	3515	7.4	-0.6
COc1ccc(N(C(=O)c2snc(C(N)=O)c2N)C(C(=O)NC2CCCC2)c2ccc(F)cc2)c(OC)c1 (stereo unspecified)	-18.1	0.2	-6.6	3611	1.6	-2.8
SMILES	Anthrax LF prot	BoNT A protease	BoNT-F LC inh	Bead autofluor	CCHFV vOTU inh	SARS 3CLpro inh
COC(=O)C[C@@H]1CC[C@H]2[C@@H](COc3ccc(NC(=O)NC(C)C)cc3C(=O)N2C)O1	x	x	x	x	10.7	x
CN=c1sc(C(=O)Nc2ccccc2)c(C)n1C	2.1	-1.0	-0.6	4300	-6.3	8.9
Cc1ccc(Oc2nn[nH]n2)cc1	-0.2	-0.4	3.8	11115	-6.6	-2.6
CCS(=O)(=O)c1ccc2oc(Nc3cc(C)cc(C)c3)nc2c1	-2.1	-1.1	-1.5	20341*	-0.6	1.0
COc1ccc(NC(=O)CSc2nc3sc(C)c(C)c3c(=O)n2Cc2ccco2)cc1	1.5	u	6.2	21853*	x	-3.0
O=C(CS(=O)c1ccc(F)cc1)Nc1ccccc1Cl (stereo unspecified)	-1.2	-1.4	-2.3	4183	-5.6	-1.3
CC(c1ccc(Cl)cc1)N(CCN(C)C)c1ccccn1 (stereo unspecified)	x	x	x	x	-1.9	x
CCC(C)[C@H](N)c1nnc(SCC(=O)c2ccc(Cl)cc2)o1 (stereo partly specified)	-0.4	5.3	0.6	19418*	6.9	-4.0
Cc1ccc(C(C(=O)NC2CCCC2)N2CCCCC2)cc1 (stereo unspecified)	-0.6	-0.6	2.6	5637	-0.6	3.8
Cc1ccc(C)c(S(=O)(=O)N2CCN(C(=O)c3cnccn3)CC2)c1	-3.0	-0.2	1.4	23149*	-10.9	0.3
OC1(c2cccc(C(F)(F)F)c2)CCNCC1	-4.9	0.0	-4.3	20667*	-4.7	-3.3
COC(=O)C1CN(Cc2ccccc2)CCS(=O)(=O)N1Cc1ccccc1F (stereo unspecified)	x	x	x	x	-5.4	x
CCSc1nc2ccccc2n1C(=O)c1ccc(S(=O)(=O)N2CCCCC2)cc1	-1.9	-3.0	-3.9	20953*	-3.8	-6.0
O=c1ccn2c(n1)OC1CC2OC1COC(c1ccccc1)(c1ccccc1)c1ccccc1 (stereo unspecified)	x	x	x	x	12.4	x
CCCCCCN1C=CC(=C/C=C(\C#N)C(=O)OCC)C=C1	0.0	-10.3	-16.4	24837*	9.0	-3.1
O=C(Cn1cnc2ccccc2c1=O)NCCC(=O)N1CCN(c2ccccc2)CC1	-4.6	u	1.9	22618*	-3.1	-6.6
C[C@H]1/C=C/CC(=O)N[C@@H](c2ccccc2)[C@@H](C)/C=C/CC(=O)N[C@H]1c1ccccc1	x	x	x	x	-2.7	x
CCOC(=O)c1nnn(-c2nonc2N)c1CN1CCCCCC1	-2.4	1.3	3.6	16135*	7.7	-2.2
COc1cccc(C(=O)Nc2cc([N+](=O)[O-])ccc2N2CCN(C)CC2)c1	-3.1	-4.0	-9.0	24311*	-7.2	4.2
COc1ccc(CC(C)N2CCN(Cc3ccccc3)CC2)c(OC)c1 (stereo unspecified)	-0.6	7.7	9.8	18004*	-10.6	0.7
CC1CCCC(NC(=O)COC(=O)Cc2ccccc2)C1C (stereo unspecified)	-20.2	7.1	7.5	17041*	3.7	1.4
COC(=O)[C@]12C[C@H](CC(=O)N3CCC(c4ccccc4)CC3)C(=O)N(Cc3ccccc3)C1=C[C@H](COCc1ccccc1)O[C@@H]2C	x	x	x	x	14.8	x
CN1C(=O)c2cc(NC(=O)Nc3ccccc3)ccc2OC[C@H]2O[C@@H](CC(=O)NC3CCC3)CC[C@@H]21	x	x	x	x	-4.0	x
Cc1nc2cc(C(=O)N3CCN(C(=O)C(Cl)Cl)CC3)ccc2n1C1CCCC1	x	x	x	x	-2.6	x
CCS(=O)(=O)N1CCN(C2Cc3ccccc3C2)CC1	-0.6	u	0.5	22089*	-3.0	1.1
C[C@H](O)[C@@H]1CN2CCc3ccc(-c4ccc5c(c4)OCO5)cc3[C@@H]2C[C@@H]1N(C)C(=O)Nc1ccccc1	x	x	x	x	3.1	x
CC(C)(C)c1nc(CN2CCCCC2)cc(CN2CCCCC2)c1O	-6.2	-0.2	1.4	4682	8.2	3.1
